# Abs 340nm: compound light absorbance at 340 nm, profiling panel, artefact control, biochemical, MLSMR library, data from PS, PMK, MK assays; compound absorbance at 340 nm, fold over control; fold change at 10 µM; 65,000 tested, under 10 active;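 active means at 10 µM dose, initial 340 nm absorbance at least 2 fold that of control wells; inactive means change under 2 fold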;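 further: initial absorbance extrapolated from kinetic A340 decline of NADH oxidation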
# Spn PMK inh: S. pneumoniae PMK inhibitors, primary screen, biochemical, mevalonate pathway, pilot trial included; phosphomevalonate kinase (Streptococcus pneumoniae D39); purified PMK, PK/LDH-coupled NADH absorbance 340 nm; inhibition, % at 10 µM; 0.49% of 65,000 active; AID 539, 2006;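 active means top-ranked compounds by inhibition in the single 10 µM screen, taking a fixed number of the strongest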
# Autofluor 339: intrinsic fluorescence of library compounds, ex339/em460 – biochemical, MLSMR library, data from DPM-DC assay, artefact control, profiling panel | compound autofluorescence, ex339/em460 nm, NADH buffer; stronger effect = higher value; 1 = no-compound wells, NADH background | fluorescence fold increase at 10 µM | 5.5% of 65,000 active;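 active means at 10 µM, mean starting fluorescence two-fold or more over control wells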;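 further: signal is the first read of a kinetic run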
# Spn DPM-DC inh: S. pneumoniae DPM-DC inhibitors, primary screen, biochemical, PK/LDH-coupled NADH fluorescence; purified DPM-DC; calls only at 10 µM; 0.49% of 65,000 active;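 active means the 320 compounds with the highest percent inhibition in the single-dose primary screen, excluding strongly autofluorescent ones, cut at about 32% in these data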;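 further: kinetic rate of NADH fluorescence loss reporting ADP formed by the decarboxylase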
# MK inhibit: S. pneumoniae MK inhibitors, primary screen, biochemical, PK/LDH-coupled NADH absorbance; mevalonate kinase [Streptococcus pneumoniae D39]; purified MK, PK/LDH-coupled NADH absorbance 340 nm; inhibition, % at 10 µM; 0.48% of 65,000 active; AID 555, 2006;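 active means ranked among the strongest by inhibition in the single 10 µM screen, a fixed top-ranked set picked for dose follow-up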
# NADH coupling: inhibitors of PK/LDH coupling enzymes, profiling panel, artefact control, biochemical, MLSMR library | coupled PK/LDH NADH assays, four targets | IC50, µM (top dose mostly 10 µM) | 0.02% of 65,000 active;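 active means single-dose screening hits from any of four coupled enzyme assays that gave an IC50 when retested across doses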;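 further: the DPM-DC format reads NADH fluorescence rather than 340 nm absorbance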
# A number is an active result; . = inactive; / = no result shown; + = active, no number. Hits are enriched below; roughly 6.8% of the tested compounds scored in any of these assays.
SMILES,Abs 340nm,Spn PMK inh,Autofluor 339,Spn DPM-DC inh,MK inhibit,NADH coupling
CCS(=O)(=O)N1CCc2cc(OC)c(OC)cc2C1,.,.,.,.,.,.
C=CCn1cnc2c(c1=O)c1nc3ccccc3nc1n2Cc1ccccc1,.,.,3,.,.,.
CC(C)CCNC(=O)c1cnn2c(C(F)(F)F)cc(-c3ccco3)nc12,.,.,3,.,.,.
Cc1ccc2cc(CCNC(=O)CC(C)(C)C)c(=O)[nH]c2c1C,.,.,2,/,.,.
COc1ccc(-c2cc(C(F)(F)F)nc(SCC(=O)Nc3cc(C)on3)n2)cc1,.,.,3,.,.,.
COc1ccc(-c2cc(C(F)(F)F)nc(SCCC(=O)N3CCN4CCCC4C3)n2)cc1 (centres undefined),.,.,2.3,+,.,.
CN(C)/C=C1\C(=O)c2ccc(N(C)C)nc2CC1c1ccccc1 (centres undefined),.,.,2,.,.,.
O=C(CSc1nc(-c2ccc(F)cc2)cs1)N1CCN(C(=O)c2ccco2)CC1,.,.,.,.,.,.
CCOC(=O)c1sc(=NC(=O)c2ccc(S(=O)(=O)N3CCOCC3)cc2)n(C)c1C,.,.,.,.,.,.
CC(C)Sc1nc(NCc2ccco2)c2c3c(sc2n1)COC(C)(C)C3,.,.,2,/,.,.
Cn1c(=O)c2c(nc(N3CCCCCC3)n2Cc2cccc3ccccc23)n(C)c1=O,.,.,.,.,.,.
COc1cc(-c2c(C#N)c(N)nc3c2c(C)nn3-c2ccc(C)c(C)c2)cc(OC)c1OC,.,.,3.8,/,.,.
COc1ccc(Cl)cc1NC(=O)c1ccco1,.,.,.,.,.,.
COc1ccc(CN(C(=O)c2snc(C(N)=O)c2N)C(C(=O)NC(C)(C)C)c2ccco2)cc1 (centres undefined),.,.,2.3,.,.,.
CCOCCCn1c(=N)c(C(=O)NCCN2CCOCC2)cc2c(=O)n3cccc(C)c3nc21,.,.,5.2,/,.,.
Clc1ccc(OCCCn2cncn2)cc1Cl,.,.,.,.,.,.
COc1ccc2nc(NC(=O)C(NS(=O)(=O)c3cccs3)C(C)C)sc2c1 (centres undefined),.,.,.,.,.,.
CCCCCn1c2nc3ccccc3nc2c2c(=O)n(CC3CCCO3)c(C)nc21 (centres undefined),.,.,4,/,.,.
Oc1ccccc1C1=Nc2ncnn2C(c2ccc(F)cc2)C1 (centres undefined),.,.,.,.,.,.
CC1(C)CC(=O)C2=C(C1)NC(=O)CC2c1cccc(F)c1 (centres undefined),.,.,.,.,.,.
O=c1c2c3nc4ccccc4nc3n(CC3CCCO3)c2ncn1CCc1ccccc1 (centres undefined),.,.,2.9,/,.,.
COc1ccc(-c2cc(C(F)(F)F)n3nc(C(=O)N4CCCC4)cc3n2)cc1,.,.,2.2,/,.,.
Cc1c2cccn2cc[n+]1C,.,.,3.8,/,.,.
CCc1cc(=O)oc2cc(OCC(=O)N(CC)CC)c(Cl)cc12,.,.,.,.,.,.
CC(C)OC(=O)CCc1nc2ccccc2[nH]c1=O,.,.,2,.,.,.
SMILES,Abs 340nm,Spn PMK inh,Autofluor 339,Spn DPM-DC inh,MK inhibit,NADH coupling
Cc1cccc(S(=O)(=O)C(C#N)c2nc3ccccc3nc2N2CCCC2)c1 (centres undefined),.,.,3.9,/,.,.
CCc1ccc2[nH]c(=O)c(CN(CCN(C)C)C(=O)Nc3ccccc3)cc2c1,.,.,.,.,.,.
Cc1cc(N2CCN(S(=O)(=O)c3ccc4c(c3)OCCO4)CC2)n2ncnc2n1,.,.,.,.,.,.
CC(C)Sc1nc(-c2cccs2)nc2c1c(=O)n(C)c(=O)n2C,.,.,.,.,.,.
Cc1ccc2nc(-c3cccc(-c4nc5ccc(C)cc5o4)n3)oc2c1,.,.,2.1,.,.,.
COC(=O)c1[nH]c2cc(OC)ccc2c1NC(=O)CCN1CCCCC1,.,.,.,.,.,.
CCN(C(=O)c1cc2cc(OC)ccc2oc1=O)c1ccccc1,.,.,.,.,.,.
c1ccc2c(c1)oc1c(N3CCN(Cc4ccc5c(c4)OCO5)CC3)ncnc12,.,.,.,.,.,.
